Bioassay records as filed in PubChem.
Rows were chosen to be rich in hits. Some 4% of all compounds tested hit in one or more screens of this group.
FGF22 binding = binders of recombinant human FGF22 by thermal shift | Q9HCT0 | 340,000 tested, 1.5% active | SYPRO orange fluorescence; percent of sucrose octasulfate shift, DMSO zero | activity (Tm shift, normalised), % at 9.99 µM | AID 651658;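 active = mean Tm shift, scaled 0 neutral to 100 positive control, at about 1.3% or above, every replicate too, limit read from the data; inconclusive = no clear call, values can overlap the other calls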
AF4-AF9 inh = blocks AF4 peptide binding to human AF9. 350,000 tested, 0.47% active. AlphaScreen, biotin-AF4 peptide binding to FLAG-AF9. P42568. inhibition, % at 10 µM;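 active = every replicate reaching a set inhibition limit, whatever the replicate mean, cut at about 25% in these data; inconclusive = mean inhibition reaches that limit but some replicates miss it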;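 note: 0% = plate neutral control median and 100% = total signal loss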
ERAP1 HTS inh = blocks human ERAP1 aminopeptidase activity | recombinant ERAP1, Leu-AMC fluorescence, 60 min | inhibition, % at 10.7 µM | 340,000 tested, 0.15% active | AID 652197;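 active = mean replicate inhibition of at least 30%, or all replicates individually reaching that 30% level; inactive = mean below 30% and not every replicate reaching it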;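 note: 0% = neutral control wells and 100% = L-leucinethiol positive control wells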
Target sequence (Q9NZ08 whole entry, looked up): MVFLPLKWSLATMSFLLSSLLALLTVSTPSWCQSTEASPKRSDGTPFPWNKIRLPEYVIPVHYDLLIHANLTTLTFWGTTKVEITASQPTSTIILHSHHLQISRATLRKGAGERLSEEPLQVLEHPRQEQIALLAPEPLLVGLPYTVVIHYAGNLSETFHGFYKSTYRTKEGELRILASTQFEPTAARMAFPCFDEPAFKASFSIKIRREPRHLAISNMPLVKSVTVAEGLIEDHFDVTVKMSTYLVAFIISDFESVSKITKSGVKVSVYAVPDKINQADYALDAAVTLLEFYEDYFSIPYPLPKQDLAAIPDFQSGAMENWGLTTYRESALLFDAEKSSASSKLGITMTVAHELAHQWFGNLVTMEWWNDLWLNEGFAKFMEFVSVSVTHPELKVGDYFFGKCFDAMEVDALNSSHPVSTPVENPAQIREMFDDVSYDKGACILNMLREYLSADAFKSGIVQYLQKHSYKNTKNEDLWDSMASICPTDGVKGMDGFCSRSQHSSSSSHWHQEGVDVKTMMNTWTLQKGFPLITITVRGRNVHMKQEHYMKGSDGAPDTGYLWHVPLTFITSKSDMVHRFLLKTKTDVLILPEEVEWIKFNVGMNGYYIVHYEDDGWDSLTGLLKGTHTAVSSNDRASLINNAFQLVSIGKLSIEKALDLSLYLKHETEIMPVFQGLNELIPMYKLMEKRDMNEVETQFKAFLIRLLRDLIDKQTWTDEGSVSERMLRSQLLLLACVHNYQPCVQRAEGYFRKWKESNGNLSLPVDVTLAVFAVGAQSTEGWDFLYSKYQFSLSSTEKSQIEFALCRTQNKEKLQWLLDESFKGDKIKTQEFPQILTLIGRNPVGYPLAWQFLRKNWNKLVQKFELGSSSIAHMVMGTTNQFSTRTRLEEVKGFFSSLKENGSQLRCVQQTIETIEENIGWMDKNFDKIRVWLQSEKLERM
RAD52 anneal inh = RAD52 (human) annealing inhibition. P43351. recombinant RAD52 DNA annealing, FRET fluorescence. inhibition, % at 18.7 µM. 360,000 tested, 0.46% active. AID 651710;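 active = every replicate showing at least 50% inhibition; inconclusive = mean inhibition at least 50% but not in every replicate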
DENV2 CPE = DENV2-induced cell death inhibition; DENV2-infected cells, cytopathic effect rescue, plate reader; CPE inhibition, % at 9.99 µM; 350,000 tested, 1.7% active; AID 651640; in the data active = CPE inhibition above about 20%, passing the limit was not always enough; inconclusive = no clear call, values can overlap the other calls; tested in BHK-21 cells;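 note: 0% = median of neutral control wells and 100% = median of positive control wells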
Starred values were filed as active, the others as inactive; ? = inconclusive; . = not tested or not shown; ! = a repeat was not active.

SMILES | FGF22 binding | AF4-AF9 inh | ERAP1 HTS inh | RAD52 anneal inh | DENV2 CPE
O=C(NCC[C@H]1CC[C@@H](NC(=O)C2CC2)[C@H](CO)O1)Nc1ccc(Cl)cc1 | -0.2 | 8.3 | 0.3 | 12.8 | 4.2
COc1ccc(S(=O)(=O)N2CCCC(C(=O)NCCN3CCOCC3)C2)cc1C (stereo not given) | 43.4* | 1.3 | 1.5 | 10.3 | 0.6
C[C@@H]1CCCCO[C@@H](CN(C)C(=O)Nc2ccccc2)[C@@H](C)CN([C@@H](C)CO)C(=O)c2cc(NC(=O)CCC(F)(F)F)ccc2O1 | 0.0 | 0.0 | 6.2 | -6.0 | ?
C[n+]1cccc(C(=O)N/N=C/c2ccc3c(c2)OCO3)c1 | 0.6 | 0.0 | 45.6* | -0.6 | 0.8
Cc1ccc(S(=O)(=O)N(C)C[C@H]2OCCCC[C@@H](C)Oc3ccc(NC(=O)Nc4ccccc4)cc3C(=O)N([C@@H](C)CO)C[C@H]2C)cc1 | 0.0 | 1.3 | 0.2 | -32.6 | -4.0
OC[C@H]1[C@H](c2ccc(C#CC3(O)CCCC3)cc2)[C@H]2CN(Cc3ccccc3F)CCCCN21 | 0.4 | -1.3 | 2.8 | -2.0 | 5.1
CCC(C)(C)NC(=O)CN(C(=O)c1csnn1)c1ccccc1-c1ccccc1 | 42.9* | 0.7 | 4.4 | -1.9 | -0.5
Cc1ccc(NC(=O)C2CCN(S(C)(=O)=O)CC2)cc1Cl | 0.1 | -0.4 | -2.1 | -6.5 | 29.2*
CN(C)c1ccc2c(c1)[C@H]1C[C@H](CC(=O)N3CCCCC3)O[C@@H](CO)[C@H]1O2 | . | -2.0 | 0.9 | -274.8 | 16.6
COc1ccc(-c2cc(C#N)nc(NN)n2)cc1 | -0.2 | -1.5 | . | -0.4 | 46.6*
O=C(C[C@@H]1C[C@@H]2c3cc(NC(=O)Nc4ccccc4F)ccc3O[C@@H]2[C@H](CO)O1)NC1CCCC1 | 0.2 | -15.4 | -4.4 | 7.3 | 49.2*
COc1ccc(S(=O)(=O)N[C@H]2CC[C@@H](CCNC(=O)CN3CCOCC3)O[C@H]2CO)cc1 | -0.1 | -2.8 | -1.7 | 6.5 | 94.0*
C[C@@H]1CN([C@@H](C)CO)C(=O)c2cc(NC(=O)Nc3ccccc3)ccc2O[C@H]1CN(C)C(=O)Nc1ccc(C(F)(F)F)cc1 | 0.3 | -2.6 | 0.8 | -28.0 | -6.8
COc1ccc2c3c([nH]c2c1)[C@H](CO)N(C(=O)Nc1ccc(F)cc1)CC31CCN(C(=O)Nc2ccccc2)CC1 | 0.0 | 0.8 | . | . | 21.0*
O=C(Cc1ccccn1)NCC[C@H]1CC[C@@H](NC(=O)c2ccccc2F)[C@@H](CO)O1 | 0.7 | -1.3 | 9.8 | -20.6 | 40.2*
COc1cc(C2CC(=O)c3c(O)cc(O)cc3O2)ccc1O (stereo not given) | 0.0 | -1.4 | -0.2 | -9.0 | -8.1
N#C/C(=C\c1cccs1)C(=O)c1ccccc1Cl | -0.1 | -0.7 | 6.1 | -17.7 | 77.9*
CCOC(=O)C(NC(=O)c1cccc(Cl)c1)(OCc1ccccc1)C(F)(F)F (stereo not given) | 33.0* | 2.0 | 0.8 | 1.7 | 7.7
O=C(NC1CCCCC1)N1CCc2ccccc2C1 | 0.0 | 1.0 | -0.1 | -8.4 | 0.4
CC1=CC(C)C(=O)N(CCN2CCOCC2)C(C)=C1 (stereo not given) | 43.4* | -6.5 | 2.6 | -8.4 | 7.1
O=C(NC(=S)Nc1cccc2cc(O)ccc12)c1ccco1 | -0.2 | 1.2 | 4.6 | -11.1 | 44.5*
CO[C@@H]1CN(C)C(=O)c2ccc(NC(=O)C3CCC3)cc2OC[C@@H](C)N(Cc2cccnc2)C[C@@H]1C | -0.5 | 0.8 | -1.3 | 16.3 | 5.8
C[C@H]1CN([C@@H](C)CO)C(=O)c2cc(NC(=O)Nc3ccc(F)cc3)ccc2O[C@H]1CN(C)Cc1ccncc1 | -0.3 | -0.1 | -1.4 | -11.6 | -1.9
O=[N+]([O-])c1cccc(S(=O)(=O)NCCOc2cccc3cccnc23)c1 | 0.1 | 1.7 | -3.9 | -6.6 | -2.3
CCC(C)C(NC(=O)C(C)NC(=O)CNC(=O)OC(C)(C)C)C(N)=O (stereo not given) | 42.1 | -3.3 | -1.6 | -23.7 | -7.9
SMILES | FGF22 binding | AF4-AF9 inh | ERAP1 HTS inh | RAD52 anneal inh | DENV2 CPE
C[C@@H]1CCCCO[C@@H](CN(C)C(=O)c2ccncc2)[C@@H](C)CN([C@H](C)CO)C(=O)c2cc(NC(=O)Cc3ccccc3)ccc2O1 | 0.5 | 4.0 | 8.1 | -22.9 | 23.9*!
CC(=O)c1sc(-c2ccccc2)cc1N | -0.5 | . | -0.8 | -25.6 | -2.4
COc1cc(C(=S)N2CCCCC2)ccc1OCC(=O)Nc1ccc(F)cc1 | -0.2 | 6.1 | 1.9 | -1.0 | 98.1*
COc1ccccc1/C=C(/NC(=O)c1ccccc1)C(=O)NCCN1CCOCC1 | 43.8* | -5.9 | 1.9 | -8.4 | 0.2
c1ccc(CNCCCNCCCCNCCCNCc2ccccc2)cc1 | -0.1 | 25.5* | 5.0 | -45.6 | 0.9
COCCNc1ncnc2c1ncn2[C@H]1CN(Cc2ccc(F)cc2)C[C@@H](CO)O1 | -0.3 | 0.7 | -0.8 | -43.0 | 40.3*
C/C=C/c1ccc([C@@H]2[C@@H](CO)N3C(=O)CN(C(=O)Nc4ccc(F)cc4)C[C@H]23)cc1 | -0.2 | 1.6 | -1.8 | 9.7 | 12.1
COc1ccc(-c2cnc3c(c2)C(=O)N([C@@H](C)CO)C[C@H](C)[C@@H](CN(C)Cc2cccnc2)O3)cc1 | -0.4 | -5.4 | 0.2 | 11.6 | -7.1
CC(=O)N1C[C@H]2CON(C)[C@H]2C[C@H]1c1ccc(-c2ccccc2)cc1 | -0.2 | -1.2 | 5.6 | -3.0 | 0.3
CCN(CCn1cccn1)Cc1nc(-c2ccccc2)no1 | 0.0 | -1.9 | 5.9 | -11.3 | -0.1
CC(=O)N(C)C[C@@H]1Oc2cc(C#Cc3ccccc3)ccc2S(=O)(=O)N([C@@H](C)CO)C[C@@H]1C | -0.1 | 3.6 | -1.2 | 4.8 | -5.5
O=C(NC1CCCCC1)C(c1ccccc1)n1c(=O)c(-c2cc3ccccc3[nH]2)nc2ccccc21 (stereo not given) | 35.4* | -25.8 | -0.8 | -16.3 | -5.8
CCCNC(=O)C[C@H]1CC[C@H]2[C@@H](COc3ccc(NC(=O)c4ccc(OC)cc4)cc3C(=O)N2C)O1 | 0.1 | . | . | . | 0.1
Cc1ccc(/C=C2/SC(=Nc3ccc(F)cc3)NC2=O)s1 | 0.1 | -0.6 | 81.5* | -161.2 | -2.5
O=C1CCN(Cc2ccc(O)cc2)CCN1[C@H](CO)Cc1ccccc1 | 0.0 | 1.3 | . | -1.2 | 6.3
COc1ccc2c3c([nH]c2c1)[C@H](CO)N(C(=O)CN1CCOCC1)CC31CN(C(=O)NC(C)C)C1 | -0.2 | -0.5 | . | . | -1.7
C[C@H]1CN([C@@H](C)CO)C(=O)c2cc(NC(=O)Nc3ccc(C(F)(F)F)cc3)ccc2O[C@H]1CN(C)Cc1ccncc1 | -0.3 | 1.8 | -2.6 | 6.0 | 20.6*
C#CCN(Cc1ccco1)C(=O)c1nnc2c3ccccc3n(S(=O)(=O)c3ccc(C)cc3)c2n1 | . | 0.8 | -1.8 | -14.2 | 24.5*
Cc1noc(C)c1S(=O)(=O)Nc1ccc2c(c1)C(=O)N([C@@H](C)CO)C[C@H](C)[C@@H](CN(C)C(=O)Cc1ccccc1)OCCCC[C@H](C)O2 | -0.9 | 3.6 | 0.2 | -8.9 | 1.7
